These results are taken from ChEMBL document CHEMBL1201862, “PubChem BioAssay data set” (2004).

Hit rate of the full screen: of about 56,000 […], about 4,300 (7.7%) were called active. No stated cut-off is given here; in the data, active = GI50 up to about 1.1 µM and inactive = higher. Not all results are given here. Measured potencies and affinities stand elsewhere.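 Values below derive from 48-hour exposures of cells grown in 96-well plates, with endpoints linearly interpolated between the two concentrations bracketing the appropriate inhibition level. GI50: concentration for 50% inhibition of growth.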

The subject of the assay is OVCAR-3. Description: NCI tumour cell line growth inhibition, 48 h.
“[Bis(aminomethyl)dimethylsilane]dichloroplatinum (II), CHEMBL2146201” showed a GI50 of 30.5 µM.

Consider “[Bis(aminomethyl)pentamethylenesilane]dichloropaltinum(II), CHEMBL2146202”, for which the GI50 is 6.5 µM.

Regarding “[Bis(aminomethyl)dimethylsilane]tetrachloroplatinum(IV), CHEMBL2146190”, the GI50 worked out at 7.29 µM.

In turn, “cis-Bis[[(trimethylsilyl)methyl]amino]tetrachloroplatinum(IV), CHEMBL2146191” came in with a GI50 of 2.99 µM.

Regarding “[Bis(aminomethyl)pentamethylenesilane]tetrachloropaltinum(IV), CHEMBL2146204”, the GI50 came out at 4.56 µM.

For “[Bis(aminomethyl)tetramethylenesilane]dichloropaltinum(II), CHEMBL2146205”, the GI50 came to 32.5 µM.

Substance “[Bis(aminomethyl)tetramethylenesilane]tetrachloropaltinum(IV), CHEMBL2146189” gave a GI50 of 13.1 µM.

Regarding CISPLATIN, CHEMBL11359, the GI50 was found to be 2.67 µM.

Turning to “[Bis(aminomethyl)diethylsilane]tetrachloroplatinum(IV), CHEMBL2146203”, the GI50 is 6.11 µM.

“[Bis(aminomethyl)ethylmethylsilane]tetrachloroplatinum(IV), CHEMBL2146192”: the GI50 worked out at 4.43 µM.

In turn, “mu-(1,7-nanodiamine-N,N')bis-(cis-aminedichloroplatimum (II)), CHEMBL2146215” returned a GI50 of 29 µM.
